Gli-Sufu block = Gli-Sufu pathway antagonism; Sufu-KO-LIGHT fibroblasts, Gli luciferase reporter luminescence; inhibition, % at 5 µM; 340,000 compounds, 0.74% hits; AID 588413;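 active = inhibition above about 55%, limit read from the data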
Jurkat NFkB inh = inhibitors of the PMA/ionomycin-induced NF-kB reporter in Jurkat cells. PMA/ionomycin-induced NF-kB luciferase reporter, luminescence. inhibition, % at 4 µM. AID 435003. 330,000 compounds, 0.53% hits; in the data active = inhibition above about 50%
697 NFkB inh = lowers PMA/ionomycin-induced NF-kB signal in 697 B cells | 330,000 compounds, 0.33% hits | 697 B-cell NF-kB luciferase reporter, 16 h | inhibition, % at 4 µM; in the data active = inhibition above about 35%
Beta apoptosis = blocks beta cell apoptosis. INS-1E cytokine-induced death, ATP luminescence, 48 h; percent of positive-control rescue, neutral wells zero. AID 435005. 300,000 compounds, 0.8% hits. protection from apoptosis, % (test concentration not listed);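 active = Every replicate reaches about 75%, or at least half do and their mean reaches it too, limit read from the data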;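 note: higher means more ATP so stronger rescue from cytokine killing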
Mdm2-MdmX inh = human Mdm2/MdmX binding inhibition; O15151+Q00987; 330,000 compounds, 3% hits; inhibition, % at 8 µM; SaOS-2 split-luciferase Mdm2/MdmX complementation, luminescence;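 active = inhibition of at least 50% at 8 µM in the primary screen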
Target sequence (O15151 whole entry, looked up): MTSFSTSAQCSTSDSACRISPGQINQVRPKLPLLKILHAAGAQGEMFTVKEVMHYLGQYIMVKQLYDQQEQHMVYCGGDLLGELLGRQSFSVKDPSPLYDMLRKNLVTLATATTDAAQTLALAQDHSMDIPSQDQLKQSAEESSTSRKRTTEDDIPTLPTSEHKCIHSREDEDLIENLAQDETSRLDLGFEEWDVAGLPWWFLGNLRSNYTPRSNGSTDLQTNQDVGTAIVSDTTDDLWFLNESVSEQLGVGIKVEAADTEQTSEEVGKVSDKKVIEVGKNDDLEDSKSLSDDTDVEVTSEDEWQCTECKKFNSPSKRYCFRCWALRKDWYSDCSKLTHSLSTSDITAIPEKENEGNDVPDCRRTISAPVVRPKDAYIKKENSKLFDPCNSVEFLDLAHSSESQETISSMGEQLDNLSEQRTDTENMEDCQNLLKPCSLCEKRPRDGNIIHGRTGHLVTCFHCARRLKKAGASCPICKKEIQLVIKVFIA
Target sequence (Q00987 whole entry, looked up): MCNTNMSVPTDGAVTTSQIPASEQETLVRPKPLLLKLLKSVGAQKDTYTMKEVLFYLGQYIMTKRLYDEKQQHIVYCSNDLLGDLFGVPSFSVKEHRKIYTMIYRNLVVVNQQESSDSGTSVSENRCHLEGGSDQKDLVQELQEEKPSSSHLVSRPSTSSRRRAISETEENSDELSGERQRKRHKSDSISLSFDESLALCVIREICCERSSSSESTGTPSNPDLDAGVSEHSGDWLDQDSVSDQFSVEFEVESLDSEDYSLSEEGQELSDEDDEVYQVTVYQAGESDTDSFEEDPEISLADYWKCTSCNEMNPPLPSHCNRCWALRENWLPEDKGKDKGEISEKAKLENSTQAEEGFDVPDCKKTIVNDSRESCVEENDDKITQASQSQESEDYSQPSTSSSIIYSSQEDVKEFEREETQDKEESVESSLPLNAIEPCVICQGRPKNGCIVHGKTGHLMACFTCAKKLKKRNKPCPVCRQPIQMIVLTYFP
Gli antag conf = Gli-SUFU antagonism confirmation, single concentration; inhibition, % at 5 µM; Sufu-KO-LIGHT cells, Gli luciferase reporter, luminescence; AID 602428; shares compounds with Gli-Sufu block; 2,500 compounds, 40% hits;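 active = mean inhibition at 5 µM reaching about 45%, limit read from the data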
SufuKO cytotox = counter-screen for Gli-SUFU antagonists: cytotoxicity; shares compounds with Gli-Sufu block; cytotoxicity, % at 5 µM; 2,500 compounds, 32% hits; Sufu-KO-LIGHT cells cytotoxicity, ATP luminescence;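 active = mean cytotoxicity at 5 µM above about 25%, limit read from the data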;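 note: cells exposed to compound overnight for roughly 16 to 18 hours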
Wnt3a counter = Wnt3a reporter inhibition counter-screen; shares compounds with Gli-Sufu block; Wnt-LIGHT cells, Wnt3a-driven luciferase reporter, luminescence; inhibition, % at 6.25 µM; 2,500 compounds, 20% hits; AID 651995;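 active = mean inhibition above about 25%, limit read from the data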
Hits are given with their value. This is a sample that favours compounds with a hit; in the whole collection about 4% have one here.

For Cn1c(CNC(=O)c2ccco2)nnc1SCC(=O)Nc1ccc(Cl)cc1 the results were Gli-Sufu block 97, Jurkat NFkB inh inactive, 697 NFkB inh inactive, Mdm2-MdmX inh inactive, Gli antag conf inactive, SufuKO cytotox inactive and Wnt3a counter inactive.
Screening Cc1ccc(S(=O)(=O)N(C)CC(=O)NNC(=O)CCC(=O)c2ccc(F)cc2)cc1 returned Gli-Sufu block inactive, Jurkat NFkB inh inactive, 697 NFkB inh inactive, Beta apoptosis inactive and Mdm2-MdmX inh inactive.
Screening CC(C)CCNC(=O)C1CCCN(S(=O)(=O)c2ccc3c(c2)CC(C)N3C(=O)C2CC2)C1 (centres undefined) returned Gli-Sufu block 56.6, Jurkat NFkB inh inactive, 697 NFkB inh inactive, Mdm2-MdmX inh inactive, Gli antag conf inactive, SufuKO cytotox inactive and Wnt3a counter inactive.
For c1ccc(CSc2cc3ccccc3[nH]2)cc1 the results were Gli-Sufu block inactive, Jurkat NFkB inh inactive, 697 NFkB inh inactive and Mdm2-MdmX inh inactive.
Cc1ccc(NC(=O)CN2CCCC2c2cccn2C)c(Br)c1 (centres undefined) was read as Gli-Sufu block inactive, Jurkat NFkB inh inactive, 697 NFkB inh inactive, Beta apoptosis inactive and Mdm2-MdmX inh inactive.
`COc1ccc(OCC(=O)Nc2ccc3c(c2)nc(CCN2CCN(C)CC2)n3C)cc1` gave Gli-Sufu block inactive, Jurkat NFkB inh inactive, 697 NFkB inh inactive, Mdm2-MdmX inh inactive, Gli antag conf inactive, SufuKO cytotox inactive and Wnt3a counter inactive.
For O=C(NCc1ccc(Cl)cc1Cl)C1CCN(S(=O)(=O)c2ccc3c(c2)OCCCO3)CC1 the results were Gli-Sufu block 63, Jurkat NFkB inh inactive, 697 NFkB inh inactive, Beta apoptosis inactive, Mdm2-MdmX inh inactive, Gli antag conf inactive, SufuKO cytotox inactive and Wnt3a counter inactive.
`CC12CCC(C(=O)Nc3nc4ccccc4s3)(OC1=O)C2(C)C` (centres undefined) gave Gli-Sufu block inactive, Jurkat NFkB inh inactive, 697 NFkB inh inactive, Beta apoptosis inactive and Mdm2-MdmX inh inactive.
Screening COc1ccc2c(c1)c(CC(=O)OCC(N)=O)c(C)n2C(=O)c1ccc(Cl)cc1 returned Gli-Sufu block 64, Jurkat NFkB inh inactive, 697 NFkB inh inactive, Beta apoptosis inactive, Mdm2-MdmX inh inactive, Gli antag conf inactive, SufuKO cytotox inactive and Wnt3a counter inactive.
Screening COc1ccc(S(=O)(=O)N2CCCC(C(=O)N3CCOCC3)C2)cc1C (centres undefined) returned Gli-Sufu block 99.0, Jurkat NFkB inh inactive, 697 NFkB inh inactive, Mdm2-MdmX inh inactive, Gli antag conf inactive, SufuKO cytotox inactive and Wnt3a counter inactive.
For O=C(C1CCOCC1)N1CCCC(N2CCN(c3ccc(F)cc3)CC2)C1 (centres undefined) the results were Gli-Sufu block inactive, Jurkat NFkB inh inactive, 697 NFkB inh inactive, Beta apoptosis inactive and Mdm2-MdmX inh inactive.
CC(=O)c1cc(-c2ccccc2)n(CCC(=O)NC2CCCCCCC2)c1C was read as Gli-Sufu block 70, Jurkat NFkB inh inactive, 697 NFkB inh inactive, Beta apoptosis inactive, Mdm2-MdmX inh inactive, Gli antag conf inactive, SufuKO cytotox inactive and Wnt3a counter inactive.
`NCCCn1c(C(=O)c2cc(Cl)c(N)c(Cl)c2)c2ccc(C(F)(F)F)cc2[n+]1[O-]` gave Gli-Sufu block inactive, Jurkat NFkB inh inactive, 697 NFkB inh inactive, Beta apoptosis inactive and Mdm2-MdmX inh inactive.
For Cc1ccc2c(c1)C(=O)C(=O)N2CCCOc1ccccc1 the results were Gli-Sufu block inactive, Jurkat NFkB inh inactive, 697 NFkB inh inactive, Beta apoptosis inactive and Mdm2-MdmX inh inactive.
COc1cccc(C(=O)Nc2cc([N+](=O)[O-])ccc2N2CCN(C)CC2)c1 was read as Gli-Sufu block inactive, Jurkat NFkB inh inactive, 697 NFkB inh inactive, Beta apoptosis inactive, Mdm2-MdmX inh inactive, Gli antag conf inactive, SufuKO cytotox inactive and Wnt3a counter inactive.
`COc1ccc(-c2ccc([C@H]3[C@H]4C=CC[C@@H](C)[C@@H]4C(=O)N3Cc3ccccc3)c(F)c2)cc1C` gave Gli-Sufu block inactive, Jurkat NFkB inh inactive, 697 NFkB inh inactive, Beta apoptosis inactive and Mdm2-MdmX inh inactive.
Screening Cc1ccnc(NC(=O)c2cccc(NC(=O)Cc3ccccc3)c2)c1 returned Gli-Sufu block 95, Jurkat NFkB inh inactive, 697 NFkB inh inactive, Beta apoptosis inactive, Mdm2-MdmX inh inactive, Gli antag conf inactive, SufuKO cytotox 25 and Wnt3a counter inactive.
Screening Cc1cc(NC(=O)C2=C(O)c3ccccc3S(=O)(=O)N2C)no1 returned Gli-Sufu block 62, Jurkat NFkB inh inactive, 697 NFkB inh inactive, Beta apoptosis inactive, Mdm2-MdmX inh inactive, Gli antag conf inactive, SufuKO cytotox 28 and Wnt3a counter inactive.
Screening CS(=O)(=O)N(CC(=O)Nc1ccccc1C(=O)NCc1ccco1)c1ccccc1F returned Gli-Sufu block inactive, Jurkat NFkB inh inactive, 697 NFkB inh inactive, Beta apoptosis inactive and Mdm2-MdmX inh inactive.
`COc1ccc(C)cc1NC(=O)CCN1CCN(c2ccccc2F)CC1` gave Gli-Sufu block 58.8, Jurkat NFkB inh inactive, 697 NFkB inh inactive, Beta apoptosis inactive, Mdm2-MdmX inh inactive, Gli antag conf inactive, SufuKO cytotox inactive and Wnt3a counter inactive.
C=C(C)CSc1nc2sc3c(c2c(=O)n1C1CCCCC1)CCN(C)C3 was read as Gli-Sufu block 58, Jurkat NFkB inh inactive, 697 NFkB inh inactive, Beta apoptosis inactive, Mdm2-MdmX inh inactive, Gli antag conf 47, SufuKO cytotox 25 and Wnt3a counter inactive.
For O=C(NCc1ccccc1)C1=C[C@H](c2ccc(C(F)(F)F)cc2)C[C@H](OCc2ccc(CO)cc2)O1 the results were Gli-Sufu block inactive, Jurkat NFkB inh inactive, 697 NFkB inh inactive, Beta apoptosis inactive and Mdm2-MdmX inh inactive.
COc1ccc([C@@H]2[C@@H]3C(=O)N(C(C)(C)C)C(=O)[C@@H]3[C@]3(C)C(=O)N(c4ccc(C(F)(F)F)cc4)C(=O)N23)cc1 was read as Gli-Sufu block inactive, Jurkat NFkB inh inactive, 697 NFkB inh inactive, Beta apoptosis inactive and Mdm2-MdmX inh inactive.
Screening COc1ccccc1C(CNC(=O)C(CCSC)NC(=O)c1ccccc1Cl)N1CCCC1 (centres undefined) returned Gli-Sufu block inactive.
Screening CC(CCCC(C)(C)O)NC(=O)c1cc(COc2ccc3ncccc3c2)on1 (centres undefined) returned Gli-Sufu block inactive, Jurkat NFkB inh inactive, 697 NFkB inh inactive, Beta apoptosis 88.0, Mdm2-MdmX inh inactive, Gli antag conf 56.3, SufuKO cytotox inactive and Wnt3a counter 31.1.
Screening CC1Cc2ccccc2N1S(=O)(=O)c1cccc(C(=O)NCCCO)c1 (centres undefined) returned Gli-Sufu block inactive, Jurkat NFkB inh inactive, 697 NFkB inh inactive, Beta apoptosis inactive and Mdm2-MdmX inh inactive.

Compound activity deposited in PubChem by several laboratories.
